# From PubChem
# V-ATPase pHluor = yeast V-ATPase proton transport regulation by pHLuorin; S. cerevisiae, pHLuorin cytosolic pH fluorescence; response, % at 10 µM; hit rate 0.37% among 350,000; AID 504577; in the data active means response mostly above about 7.3%, no sharp cut-off; inactive means mostly below about 5.4%; further: actives read high
# Yeast superoxide = caloric restriction mimetics inhibiting age-related superoxide in yeast. S. cerevisiae aged cells, superoxide DHE fluorescence; hits give low values. superoxide response (% of plate mean), % at 10 µM. hit rate 0.18% among 330,000. AID 2690;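 active means superoxide response under a set limit, about three screen SD below normal, cut at about 65% in these data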;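 further: yeast aged for seven days with compound at 30 °C before DHE staining; 100% = average MFI of all compound-treated wells on the plate with controls excluded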
# PolyA inhibitor = yeast polyadenylation inhibition; S. cerevisiae SKY197-pL101 polyadenylation reporter, beta-gal luminescence; efflux-impaired pdr1/pdr3 knockout yeast; score 100 = 6 SD above DMSO; activity score, % at 12 µM; AID 1875; hit rate 0.02% among 300,000;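 active means lowest replicate activity score at least 50, where 100 means six control SD above control mean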;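 further: yeast exposed to compound for 9 h at 30 °C; higher score means more reporter readthrough which indicates perturbed polyadenylation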
# PKA-R2B activ = PKA-R2B complex activation. PKA-R2B holoenzyme dissociation, Cy5-IP20 fluorescence polarization; R2B truncated from residue 108, S112A mutant; 0% DMSO only, 100% 113 µM cGMP. hit rate 0.079% among 340,000. AID 504700. activation, % at 11.4 µM;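 active means activation above a cutoff set at the mean over all compounds plus 3 SD, cut at about 18% in these data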;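 further: higher means more holoenzyme dissociation and a rise in polarization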
# JMJD2C inh = human JMJD2C demethylase inhibition | hit rate 0.069% among 330,000 | inhibition, % at 2.35 µM | AID 2099 | GST-JMJD2C(1-420) H3K9me3 demethylation, DELFIA europium | Q9H3R0;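 active means more than half of a compound's replicate wells show inhibition beyond 50%, single wells judged on their own value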;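 further: signal counts dimethyl H3K9 product captured on neutravidin plate; 0% = median of DMSO wells and 100% = 0.3 times that DMSO median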
# Target sequence (Q9H3R0 1-420 limits assumed): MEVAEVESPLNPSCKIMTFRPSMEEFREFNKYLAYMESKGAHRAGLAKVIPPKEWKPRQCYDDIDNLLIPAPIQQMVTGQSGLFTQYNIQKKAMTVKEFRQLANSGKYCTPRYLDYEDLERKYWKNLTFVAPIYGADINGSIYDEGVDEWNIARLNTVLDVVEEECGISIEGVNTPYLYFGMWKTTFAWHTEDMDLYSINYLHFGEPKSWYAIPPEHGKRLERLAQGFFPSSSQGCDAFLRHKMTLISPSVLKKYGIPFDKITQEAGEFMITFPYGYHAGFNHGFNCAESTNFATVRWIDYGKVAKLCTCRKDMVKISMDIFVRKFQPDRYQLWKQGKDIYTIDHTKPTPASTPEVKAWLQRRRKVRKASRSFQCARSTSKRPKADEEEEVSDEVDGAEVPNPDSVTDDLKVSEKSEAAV
# PKA-R1A activ = activators of PKA-R1A complex | P00514+P68181 | hit rate 0.083% among 340,000 | PKA-R1A dissociation, Cy5-IP20 fluorescence polarization; scaled: DMSO 0%, 113 µM cGMP 100% | activation, % at 11.4 µM;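 active means percent activation above the mean of all tested compounds plus 3 SD, cut at about 19% in these data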;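 further: higher means more PKAc released from R1A so a rise in polarization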
# * marks the source's active call; other numbers are inactive results; . = not tested or not shown. Most compounds without a hit are left out; they make up all but 0.78% or so of the library.
SMILES,V-ATPase pHluor,Yeast superoxide,PolyA inhibitor,PKA-R2B activ,JMJD2C inh,PKA-R1A activ
Cc1cc(C)cc(C(=O)N2CCCCC2)c1,1,.,.,-6,.,3
Cc1cc(Br)ccc1NC(=O)CSc1nnc(CN2CCOCC2)n1C,0,104,10,-1,3,-14
O=C1C=CC(=O)N1CCNc1ncc(C(F)(F)F)cc1Cl,13*,.,-105,-10,36,2
CC(=O)N1CCN(S(=O)(=O)c2cccc(C(=O)NNC(=O)COc3ccc(F)cc3)c2)CC1,-3,109,.,7,-23,-7
C=CCN1C(=O)C(CC(=O)O)S/C1=N/N=C/c1ccc(N(CC)CC)cc1 (stereo not given),2,93,.,-8,-4,-2
Clc1cccc(Cl)c1Cn1c(-c2cccnc2Cl)nc2ccccc21,-1,106,-7,-12,52*,-14
CC(C)(C)NNC(=S)Nc1cccc(C(F)(F)F)c1,1,116,5,-5,54*,-3
CC(NC(=O)/C(C#N)=C/c1ccc([N+](=O)[O-])o1)c1ccccc1 (stereo not given),94*,98,-58,-4,-17,4
O=C(CSC1=NCCS1)NC(c1ccccc1)c1ccccc1,-1,93,-5,3,-23,19*
CC1CN(C(=O)c2cccc(C(=O)N3CC(C)OC(C)C3)c2)CC(C)O1 (stereo not given),-2,110,8,-1,-11,1
N#C/C(=C/c1ccc(N2CCCCC2)o1)C(=O)Nc1ccc2ccccc2c1,41*,.,-7,-4,-6,-2
CC1CCCN(S(=O)(=O)c2ccc(C(=O)Nc3nnc(-c4ccccc4Cl)o3)cc2)C1 (stereo not given),0,106,-10,11,19,-6
CCC(CC)C(=O)Nc1cccc(C(=O)Nc2nnc(C)s2)c1,211*,93,4,1,1,1
O=C1CCCC2=C1C(c1ccc(OS(=O)(=O)c3ccc(Cl)cc3)cc1)C1=C(CCCC1=O)O2,1,108,12,11,57*,-11
COc1ccc(CNC(=O)CSc2nnnn2Cc2ccccc2)cc1,-1,99,-3,-5,52*,-4
N#C/C(N=Nc1ccccc1O)=N\Nc1ccccc1O,-2,87,14,-4,87*,-14
O=C1OCCN1C(=O)[C@H]1[C@H](c2ccc(F)cc2)C(c2ccc(F)cc2)=NN1c1ccc(Br)cc1,4,45*,0,-16,-2,1
COc1ccc(CC(=O)Oc2ccc(C(C)C)cc2)cc1S(=O)(=O)N1CCOCC1,25*,105,-21,-5,1,-11
CC(=O)Nc1ccc(NC(=O)CCNC(=O)c2ccccc2Cl)cc1,0,118,13,-6,-4,-3
CCN(CC)CCCn1c(C)cc2c(c1=O)C(c1cccc(Cl)c1)C(C#N)=C(N)O2 (stereo not given),36*,.,.,3,.,10
COc1ccc(C(=O)CC(C(=O)O)c2ccc3c(c2)OCO3)cc1OC (stereo not given),1,.,.,1,.,-5
CN(C)S(=O)(=O)c1ccc(NC(=O)CCNC(=O)c2ccco2)cc1,3,115,6,3,3,-1
COc1ccc(/C=N/Nc2cc(=O)n(C)c(=O)n2C)cc1OC,1,96,12,6,52*,-13
Cc1cccc(C(=O)N/N=C/C(C)Cc2ccc3c(c2)OCO3)c1 (stereo not given),-3,96,-15,1,67*,-20
COc1ccc(C(=O)NC(=S)NNC(=O)c2ccc3ccccc3n2)cc1,-7,63*,3,-1,7,-1
SMILES,V-ATPase pHluor,Yeast superoxide,PolyA inhibitor,PKA-R2B activ,JMJD2C inh,PKA-R1A activ
COc1cccc(CC(=O)N(CCC2=CCCCC2)c2c(N)n(Cc3ccccc3)c(=O)[nH]c2=O)c1,-5,115,-4,-11,2,-7
Cn1c2c(c(=O)n(C)c1=O)CN(CCCN1CCOCC1)CN2,-1,103,18,-2,53*,-2
N#CC(C#N)=C1C=C2C=C(N3CCCCC3)CCC2CC1 (stereo not given),.,70,.,.,3,.
Cc1cc(O)c(NC(=O)c2ccc(Br)o2)cc1C,14*,94,23,-3,7,-3
Cc1nc2nc(CCNS(=O)(=O)c3ccc(Cl)cc3)cn2nc1C,13*,120,-8,-3,-5,-5
COCCNC(=O)CN(Cc1cccs1)C(=O)CCC(=O)Nc1nccs1,-1,98,-9,-10,2,-2
O=S(=O)(c1ccc(S(=O)(=O)N(Cc2cccs2)CC2CCCO2)cc1)N1CCCCC1 (stereo not given),-1,92,33,-2,162,9
CCCCc1c(O)nc(SCC(=O)Nc2ccc(OC)cc2)n(-c2ccc(C)c(C)c2)c1=O,-3,.,.,-12,.,-2
COc1cc(/C=N\Nc2cc(=O)n(C)c(=O)n2C)ccc1O,-1,104,-5,10,-11,-11
Cc1ccc(N/N=C2/CCCNC2=O)cc1,-1,106,3,-4,-2,-4
CCOC(=O)N1CCN(CC(O)COc2ccccc2[N+](=O)[O-])CC1 (stereo not given),-1,95,28,3,.,6
CCc1cccc(C)c1NC(=O)CSc1nc2ccc(N3C(=O)c4ccccc4C3=O)cc2s1,3,104,14,1,5,4
CC(C)CNC(=O)C1CCN(c2ccc(S(=O)(=O)N3CCOCC3)cc2)CC1,8,92,2,1,2,-13
O=C(CN1CCc2ccccc2C1)Nc1ccccc1Cl,3,103,-18,-7,-14,-10
Cc1cccc(NC(=O)C2CCCN(S(=O)(=O)c3c(C)nn(C)c3C)C2)c1 (stereo not given),2,101,0,-1,-1,7
CN(Cc1ccccc1)C(=O)CCC1CCN(S(=O)(=O)N(C)C)CC1,-4,103,-19,-11,11,5
O=C(O)c1ccccc1NS(=O)(=O)c1ccc(NN=Cc2ccccc2F)c([N+](=O)[O-])c1,2,102,.,23*,6,4
Cc1cccc(N2C(=O)C3C4C=CC(C4)C3C2=O)c1 (stereo not given),4,92,13,2,54*,-2
O=[N+]([O-])c1cc(CN2CCN(c3ccccc3)CC2)c(O)c2ncccc12,6.6*,124,-22,-2,-21,-8
